# Legend:
# Test in all cases: DAPPL (digital affinity profiling via proximity ligation, sequencing); 10 mM Tris-HCl pH 7.5, 50 mM NaCl, 1 mM DTT, 4% glycerol, room temperature, 30 min; GST-TFs on glutathione beads, 16-mer random dsDNA library, 0.1% formaldehyde crosslink after washing; high values mean tight binding
# Conditions in all cases: protein: recombinant; tags: N-terminal GST; dsDNA, one strand shown
# [1] = target: T1, FLI1 (Homo sapiens, UniProt Q01543 1-452)
# T1 sequence: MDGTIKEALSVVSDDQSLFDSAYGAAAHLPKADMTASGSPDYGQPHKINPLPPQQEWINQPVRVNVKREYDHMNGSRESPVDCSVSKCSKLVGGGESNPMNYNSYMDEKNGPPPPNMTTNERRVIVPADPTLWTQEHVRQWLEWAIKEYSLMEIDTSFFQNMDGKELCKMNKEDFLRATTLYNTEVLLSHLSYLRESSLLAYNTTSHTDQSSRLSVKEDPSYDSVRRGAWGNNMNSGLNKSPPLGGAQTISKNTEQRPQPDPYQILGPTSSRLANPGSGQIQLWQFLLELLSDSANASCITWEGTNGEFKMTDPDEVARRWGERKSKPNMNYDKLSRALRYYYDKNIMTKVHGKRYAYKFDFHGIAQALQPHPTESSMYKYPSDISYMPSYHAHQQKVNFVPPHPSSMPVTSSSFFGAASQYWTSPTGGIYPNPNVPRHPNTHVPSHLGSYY
# Method in brief: (§1)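 GST fusions of human transcription factors were expressed in yeast and captured with glutathione beads. Once given DNA barcodes and pooled alongside a tag-only sample, they were incubated for 30 min at room temperature with 200 nmole of a random double-stranded 16-mer DNA library in Tris/NaCl/DTT/glycerol buffer, then washed, crosslinked (0.1% formaldehyde), proximity-ligated, PCR-amplified and sequenced on an Illumina NextSeq500. The binding signal of each hexamer is its read frequency for a factor divided by its frequency for the tag-only sample.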
# [2] = target: T2, ELK1 (Homo sapiens, UniProt P19419 1-428)
# T2 sequence: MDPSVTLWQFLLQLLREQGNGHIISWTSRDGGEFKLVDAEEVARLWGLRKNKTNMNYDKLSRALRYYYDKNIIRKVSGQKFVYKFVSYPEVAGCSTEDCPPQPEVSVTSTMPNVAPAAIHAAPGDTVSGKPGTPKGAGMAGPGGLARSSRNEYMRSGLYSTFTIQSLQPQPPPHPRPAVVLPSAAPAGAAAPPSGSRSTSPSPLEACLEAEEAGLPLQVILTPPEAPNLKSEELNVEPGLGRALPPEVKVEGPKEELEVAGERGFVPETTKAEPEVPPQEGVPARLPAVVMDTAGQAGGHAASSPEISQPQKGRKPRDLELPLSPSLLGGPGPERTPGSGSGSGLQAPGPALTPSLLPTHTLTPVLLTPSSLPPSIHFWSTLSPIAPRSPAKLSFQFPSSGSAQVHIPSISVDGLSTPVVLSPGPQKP
# Method in brief: as §1
# [3] = target: T3, GABPA (Homo sapiens, UniProt Q06546 1-454)
# T3 sequence: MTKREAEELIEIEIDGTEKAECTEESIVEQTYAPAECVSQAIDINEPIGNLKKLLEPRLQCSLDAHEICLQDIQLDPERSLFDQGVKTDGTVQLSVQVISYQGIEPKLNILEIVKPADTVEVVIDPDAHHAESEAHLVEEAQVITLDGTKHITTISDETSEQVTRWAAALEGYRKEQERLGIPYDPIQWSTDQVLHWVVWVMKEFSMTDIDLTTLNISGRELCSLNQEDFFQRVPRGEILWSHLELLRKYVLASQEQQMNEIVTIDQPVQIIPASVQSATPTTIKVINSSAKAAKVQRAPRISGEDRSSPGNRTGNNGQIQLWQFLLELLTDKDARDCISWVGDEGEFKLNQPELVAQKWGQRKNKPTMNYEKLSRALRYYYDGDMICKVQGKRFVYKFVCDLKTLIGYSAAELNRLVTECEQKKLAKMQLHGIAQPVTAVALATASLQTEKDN
# Method in brief: as §1
# [4] = target: T4, ERG (Homo sapiens, UniProt P11308 1-479)
# T4 sequence: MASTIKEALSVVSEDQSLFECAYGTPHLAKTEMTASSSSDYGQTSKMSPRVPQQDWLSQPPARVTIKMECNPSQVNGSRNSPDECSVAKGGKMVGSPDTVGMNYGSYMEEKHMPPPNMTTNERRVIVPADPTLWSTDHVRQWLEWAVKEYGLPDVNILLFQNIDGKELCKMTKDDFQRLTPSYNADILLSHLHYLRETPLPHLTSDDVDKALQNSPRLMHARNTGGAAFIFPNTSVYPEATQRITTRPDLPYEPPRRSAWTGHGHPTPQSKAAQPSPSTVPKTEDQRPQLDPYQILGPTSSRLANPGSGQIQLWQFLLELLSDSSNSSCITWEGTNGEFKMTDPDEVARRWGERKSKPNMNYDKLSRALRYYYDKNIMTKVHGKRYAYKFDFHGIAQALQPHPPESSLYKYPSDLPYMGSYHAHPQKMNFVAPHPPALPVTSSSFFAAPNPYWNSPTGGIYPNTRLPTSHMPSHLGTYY
# Method in brief: as §1
# [5] = target: ELF1 (Homo sapiens, UniProt P32519 1-619)
# Sequence of ELF1 (P32519 whole entry): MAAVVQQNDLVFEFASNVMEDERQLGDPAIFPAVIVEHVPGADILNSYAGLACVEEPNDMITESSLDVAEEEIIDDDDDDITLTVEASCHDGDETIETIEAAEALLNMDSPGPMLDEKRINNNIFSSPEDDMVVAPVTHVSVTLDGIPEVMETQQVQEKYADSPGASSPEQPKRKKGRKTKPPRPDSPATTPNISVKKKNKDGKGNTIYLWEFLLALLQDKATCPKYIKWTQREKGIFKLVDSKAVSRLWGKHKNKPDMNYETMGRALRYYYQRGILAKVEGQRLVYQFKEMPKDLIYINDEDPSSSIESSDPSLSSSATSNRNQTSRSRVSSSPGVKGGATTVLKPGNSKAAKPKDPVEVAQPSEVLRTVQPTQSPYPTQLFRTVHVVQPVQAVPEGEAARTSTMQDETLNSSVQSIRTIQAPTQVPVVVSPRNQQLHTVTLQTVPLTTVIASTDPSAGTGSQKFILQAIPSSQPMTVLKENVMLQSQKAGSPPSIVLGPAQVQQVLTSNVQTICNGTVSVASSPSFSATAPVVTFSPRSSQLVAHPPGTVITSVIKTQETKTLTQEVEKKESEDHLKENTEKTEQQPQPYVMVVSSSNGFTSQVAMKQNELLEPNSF
# Method in brief: as §1
# [6] = target: T5, EHF (Homo sapiens, UniProt Q9NZC4 1-300)
# T5 sequence: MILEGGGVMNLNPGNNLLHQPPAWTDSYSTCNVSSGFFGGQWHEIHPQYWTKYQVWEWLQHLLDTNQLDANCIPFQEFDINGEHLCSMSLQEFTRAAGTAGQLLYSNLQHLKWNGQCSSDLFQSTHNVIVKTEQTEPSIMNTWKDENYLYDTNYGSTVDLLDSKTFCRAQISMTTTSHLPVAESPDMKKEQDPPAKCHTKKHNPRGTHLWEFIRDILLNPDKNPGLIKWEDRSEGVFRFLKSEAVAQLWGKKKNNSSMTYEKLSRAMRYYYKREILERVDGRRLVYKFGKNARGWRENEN
# Method in brief: as §1
# [7] = target: SPI1 (Homo sapiens, UniProt P17947 1-270)
# Method in brief: as §1
# [8] = target: SPIB (Homo sapiens, UniProt Q01892 1-262)
# Sequence of SPIB (Q01892 whole entry): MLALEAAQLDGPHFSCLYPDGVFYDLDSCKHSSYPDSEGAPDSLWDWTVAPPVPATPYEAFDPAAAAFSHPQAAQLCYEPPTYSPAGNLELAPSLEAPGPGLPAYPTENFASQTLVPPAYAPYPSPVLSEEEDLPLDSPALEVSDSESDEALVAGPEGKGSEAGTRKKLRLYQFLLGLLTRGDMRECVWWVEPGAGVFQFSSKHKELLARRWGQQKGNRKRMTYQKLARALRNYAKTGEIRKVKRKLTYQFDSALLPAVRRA
# Method in brief: as §1
# [9] = target: T6, ELK3 (Homo sapiens, UniProt P41970 1-407)
# T6 sequence: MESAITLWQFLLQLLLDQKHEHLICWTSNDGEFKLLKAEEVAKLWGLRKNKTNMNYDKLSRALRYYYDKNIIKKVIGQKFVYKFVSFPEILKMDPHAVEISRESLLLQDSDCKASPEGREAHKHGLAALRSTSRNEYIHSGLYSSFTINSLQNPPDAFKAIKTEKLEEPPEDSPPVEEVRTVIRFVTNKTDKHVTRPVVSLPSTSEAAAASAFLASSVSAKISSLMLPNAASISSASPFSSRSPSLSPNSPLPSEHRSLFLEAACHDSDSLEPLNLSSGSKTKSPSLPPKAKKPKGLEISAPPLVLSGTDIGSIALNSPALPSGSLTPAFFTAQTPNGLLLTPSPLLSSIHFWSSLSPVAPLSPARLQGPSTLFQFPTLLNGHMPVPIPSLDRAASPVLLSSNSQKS
# Method in brief: as §1
Sequence,binding signal [1],binding signal [2],binding signal [3],binding signal [4],binding signal [5],binding signal [6],binding signal [7],binding signal [8],binding signal [9]
CGTTCG,"1.15 fold enrichment (6-mer frequency, TF over GST control)","1.14 fold enrichment (6-mer frequency, TF over GST control)","1.23 fold enrichment (6-mer frequency, TF over GST control)","1.17 fold enrichment (6-mer frequency, TF over GST control)","1.22 fold enrichment (6-mer frequency, TF over GST control)","1.25 fold enrichment (6-mer frequency, TF over GST control)","1.1 fold enrichment (6-mer frequency, TF over GST control)","1.14 fold enrichment (6-mer frequency, TF over GST control)","1.24 fold enrichment (6-mer frequency, TF over GST control)"
ACTATC,"1.15 fold enrichment (6-mer frequency, TF over GST control)","1.13 fold enrichment (6-mer frequency, TF over GST control)","1.17 fold enrichment (6-mer frequency, TF over GST control)","1.11 fold enrichment (6-mer frequency, TF over GST control)","1.12 fold enrichment (6-mer frequency, TF over GST control)","1.14 fold enrichment (6-mer frequency, TF over GST control)","1.21 fold enrichment (6-mer frequency, TF over GST control)","1.16 fold enrichment (6-mer frequency, TF over GST control)","1.07 fold enrichment (6-mer frequency, TF over GST control)"
GTATAT,"1.13 fold enrichment (6-mer frequency, TF over GST control)","1.22 fold enrichment (6-mer frequency, TF over GST control)","1.13 fold enrichment (6-mer frequency, TF over GST control)","1.09 fold enrichment (6-mer frequency, TF over GST control)","1.17 fold enrichment (6-mer frequency, TF over GST control)","1.2 fold enrichment (6-mer frequency, TF over GST control)","1.13 fold enrichment (6-mer frequency, TF over GST control)","1.23 fold enrichment (6-mer frequency, TF over GST control)","1.11 fold enrichment (6-mer frequency, TF over GST control)"
AAACTC,"1.29 fold enrichment (6-mer frequency, TF over GST control)","1.3 fold enrichment (6-mer frequency, TF over GST control)","1.15 fold enrichment (6-mer frequency, TF over GST control)","1.17 fold enrichment (6-mer frequency, TF over GST control)","1.25 fold enrichment (6-mer frequency, TF over GST control)","1.24 fold enrichment (6-mer frequency, TF over GST control)","1.13 fold enrichment (6-mer frequency, TF over GST control)","1.18 fold enrichment (6-mer frequency, TF over GST control)","1.16 fold enrichment (6-mer frequency, TF over GST control)"
ATTCAC,"1.23 fold enrichment (6-mer frequency, TF over GST control)","1.2 fold enrichment (6-mer frequency, TF over GST control)","1.22 fold enrichment (6-mer frequency, TF over GST control)","1.27 fold enrichment (6-mer frequency, TF over GST control)","1.34 fold enrichment (6-mer frequency, TF over GST control)","1.2 fold enrichment (6-mer frequency, TF over GST control)","1.16 fold enrichment (6-mer frequency, TF over GST control)","1.2 fold enrichment (6-mer frequency, TF over GST control)","1.35 fold enrichment (6-mer frequency, TF over GST control)"
TCTATC,"1.25 fold enrichment (6-mer frequency, TF over GST control)","1.27 fold enrichment (6-mer frequency, TF over GST control)","1.21 fold enrichment (6-mer frequency, TF over GST control)","1.21 fold enrichment (6-mer frequency, TF over GST control)","1.25 fold enrichment (6-mer frequency, TF over GST control)","1.19 fold enrichment (6-mer frequency, TF over GST control)","1.22 fold enrichment (6-mer frequency, TF over GST control)","1.17 fold enrichment (6-mer frequency, TF over GST control)","1.37 fold enrichment (6-mer frequency, TF over GST control)"
ACTACT,"1.28 fold enrichment (6-mer frequency, TF over GST control)","1.25 fold enrichment (6-mer frequency, TF over GST control)","1.28 fold enrichment (6-mer frequency, TF over GST control)","1.28 fold enrichment (6-mer frequency, TF over GST control)","1.32 fold enrichment (6-mer frequency, TF over GST control)","1.34 fold enrichment (6-mer frequency, TF over GST control)","1.29 fold enrichment (6-mer frequency, TF over GST control)","1.34 fold enrichment (6-mer frequency, TF over GST control)","1.31 fold enrichment (6-mer frequency, TF over GST control)"

# Reference: paper PMC7862700, “An all-to-all approach to the identification of sequence-specific readers for epigenetic DNA modifications on cytosine”
